Inconclusive results are not listed. The source made the active and inactive calls. The call rests on the fitted dose curve; in most records, active means well fitted inhibition curve with a large enough effect; inconclusive means small, poorly fitted or top-dose-only effect; inactive means flat fitted curve, though single readings scatter.
Key:
[1] = system: CRL-7250; assay: Cytotoxic Profiling of Annotated Libraries Using Quantitative High-Throughput Screening (AID 1296008); conditions: Five cell lines viability, CellTiter-Glo ATP luminescence, 48-72 h; max response: active compounds read low; on max response: on the % scale 0 is the no-effect control and ±100 the full control effect
Outline: (§1)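 Cytotoxicity was measured as CellTiter-Glo ATP luminescence, read after 10 min at room temperature. Compound treatment of the cells lasted 48 or 72 hr at 37 degrees Celsius in a qHTS format.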

[2] = system: HEK293; assay: as above; conditions: Five cell lines viability, CellTiter-Glo ATP luminescence, 48-72 h; max response: active compounds read low
Outline: as §1

[3] = system: ECU; assay: qHTS profiling for inhibitors of Plasmodium falciparum proliferation (AID 504749); conditions: P. falciparum in erythrocytes, SYBR Green DNA, 72 h; series mostly up to 28.7 µM
Outline: (§2)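 In a 72 h erythrocytic culture (37 C, humidified, 5% CO2) at 2.5% hematocrit and 0.3% starting parasitemia, compounds were tested; SYBR Green I in detergent lysis buffer stained parasite DNA overnight.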

[4] = system: FAB9; assay: as above; conditions: P. falciparum in erythrocytes, SYBR Green DNA, 72 h; series mostly up to 28.7 µM
Outline: as §2

[5] = system: GB4; assay: as above; conditions: P. falciparum in erythrocytes, SYBR Green DNA, 72 h; series mostly up to 28.7 µM
Outline: as §2

[6] = system: HB3; assay: as above; conditions: P. falciparum in erythrocytes, SYBR Green DNA, 72 h; series mostly up to 28.7 µM
Outline: as §2

[7] = system: ICS; assay: as above; conditions: P. falciparum in erythrocytes, SYBR Green DNA, 72 h; series mostly up to 28.7 µM
Outline: as §2

[8] = system: JCK; assay: as above; conditions: P. falciparum in erythrocytes, SYBR Green DNA, 72 h; series mostly up to 28.7 µM
Outline: as §2

[9] = system: N140; assay: as above; conditions: P. falciparum in erythrocytes, SYBR Green DNA, 72 h; series mostly up to 28.7 µM
Outline: as §2

[10] = system: P93_24; assay: as above; conditions: P. falciparum in erythrocytes, SYBR Green DNA, 72 h; series mostly up to 28.7 µM
Outline: as §2

[11] = system: P94_40; assay: as above; conditions: P. falciparum in erythrocytes, SYBR Green DNA, 72 h; series mostly up to 28.7 µM
Outline: as §2

[12] = system: PAD; assay: as above; conditions: P. falciparum in erythrocytes, SYBR Green DNA, 72 h; series mostly up to 28.7 µM
Outline: as §2

[13] = system: PC15; assay: as above; conditions: P. falciparum in erythrocytes, SYBR Green DNA, 72 h; series mostly up to 28.7 µM
Outline: as §2

[14] = system: PC26; assay: as above; conditions: P. falciparum in erythrocytes, SYBR Green DNA, 72 h; series mostly up to 28.7 µM
Outline: as §2

[15] = system: PC49; assay: as above; conditions: P. falciparum in erythrocytes, SYBR Green DNA, 72 h; series mostly up to 28.7 µM
Outline: as §2

[16] = system: SC27B; assay: as above; conditions: P. falciparum in erythrocytes, SYBR Green DNA, 72 h; series mostly up to 28.7 µM
Outline: as §2

[17] = system: TAB109; assay: as above; conditions: P. falciparum in erythrocytes, SYBR Green DNA, 72 h; series mostly up to 28.7 µM
Outline: as §2

[18] = system: TAB113; assay: as above; conditions: P. falciparum in erythrocytes, SYBR Green DNA, 72 h; series mostly up to 28.7 µM
Outline: as §2

[19] = system: TAB165; assay: as above; conditions: P. falciparum in erythrocytes, SYBR Green DNA, 72 h; series mostly up to 28.7 µM
Outline: as §2

[20] = system: W2; assay: as above; conditions: P. falciparum in erythrocytes, SYBR Green DNA, 72 h; series mostly up to 28.7 µM
Outline: as §2
Further: nearly all actives have a fitted effect of over 60% in size.
Potency means the concentration at half of the fitted maximal effect.

CC(C)=CCN1CC[C@@]2(C)c3cc(O)ccc3C[C@@H]1[C@@H]2C
inactive: max response [1] -10.3%

CN1CCC(N(Cc2ccccc2)c2ccccc2)CC1
inactive: max response [1] -21.6%

CNC(C)Cc1ccccc1OC (stereo not drawn)
inactive: max response [1] -10.9%

COc1cc(C[C@@H](C)N)c(OC)cc1C
inactive: max response [1] -47.5%

CC(C)=C[C@@H]1[C@@H](C(=O)OCc2coc(Cc3ccccc3)c2)C1(C)C
inactive: max response [1] 2.34%

COc1cc(CC#N)cc(OC)c1OC
inactive: max response [1] -2.26%

CCCC[N+]1(C)[C@@H]2CC(OC(=O)[C@H](CO)c3ccccc3)C[C@H]1[C@@H]1O[C@@H]12 (stereo partly drawn)
inactive: max response [1] -24.5% | outcome [1] | outcome [2]

O=C(O)Cc1ccccc1
inactive: max response [1] -22.4%

CN1C2CCC(C)(C)C1CC(OC(=O)C(O)(c1cccs1)c1cccs1)C2 (stereo not drawn)
inactive: max response [1] -6.95%

COc1ccc(OC)c(CC(C)N)c1 (stereo not drawn)
inactive: max response [1] -3.68%

COc1cc(CC(C)N)cc2c1OCO2 (stereo not drawn)
inactive: max response [1] -5.81%

Nc1ccccc1C(=O)OCC(O)CO (stereo not drawn)
inactive: max response [1] 1.8%

CCOC(=O)c1cncn1C(C)c1ccccc1 (stereo not drawn)
inactive: max response [1] 3.39% | outcome [1] | max response [2] -6.12% | outcome [2]

C#C[C@]1(O)C=C[C@H]2[C@@H]3CCC4=CC(=O)CC[C@@H]4[C@H]3CC[C@@]21CC
inactive: max response [1] 0.605%

CC1Sc2c(C(=O)O)c(=O)c3cc(F)c(N4CCNCC4)cc3n21 (stereo not drawn)
inactive: max response [1] -1.22%

O=C(N[C@H]1N=C(c2ccccc2F)c2cccc3c2N(CC3)C1=O)c1cc2ccccc2[nH]1
inactive: max response [1] 2.91%

Cc1cccc(Cc2cnc[nH]2)c1C
inactive: max response [1] -4.56%

CCOC(=O)c1ncn2c1CN(C)C(=O)c1c(I)cccc1-2
inactive: max response [1] -19.8%

CC[C@H]1C[C@H]2[C@@H]3CCC4=CC(=O)CC[C@@H]4[C@H]3CC[C@]2(C)[C@H]1O
inactive: max response [1] -11.6%

COc1ccc2c(C(=O)c3ccc(Cl)cc3)c(C)n(CC(=O)O)c2c1
inactive: max response [1] -9.6%

CCOC(=O)C(c1c(O)c2ccccc2oc1=O)c1c(O)c2ccccc2oc1=O
inactive: max response [1] -6.62%

C[C@H](CN1CCOCC1)C(C(=O)N1CCCC1)(c1ccccc1)c1ccccc1
inactive: max response [1] -21.1%

COc1ccc2[nH]cc(CCN(C(C)C)C(C)C)c2c1
inactive: max response [1] -1.26%

CCN(CC)Cc1nccn1-c1ccc([N+](=O)[O-])cc1C(=O)c1ccccc1Cl
inactive: max response [1] -12.2%

CC[C@H]1C[C@@H]2C[C@H]3c4[nH]c5ccc(OC)cc5c4CCN(C2)[C@@H]13
inactive: max response [1] 1.28%

Cc1nc2ccccc2c(=O)n1-c1ccccc1Cl
inactive: max response [1] -16.7%

CCc1cc(OC)c(C[C@H](C)N)cc1OC
inactive: max response [1] -4.69%

CC1COC2(c3ccccc3Cl)c3cc(Cl)ccc3NC(=O)CN12 (stereo not drawn)
inactive: max response [1] -0.632%

CCCN(CCC)CCc1c[nH]c2ccccc12
inactive: max response [1] -1.07%

CN1[C@@H]2CC[C@H]1CC(OC(=O)c1cc(Cl)cc(Cl)c1)C2 (stereo partly drawn)
inactive: max response [1] -20.4%

COc1cc(C[C@@H](C)N)c(OC)cc1Br
inactive: max response [1] 2.12%

C[C@@H]1O[C@@H](O[C@@H]2C=C3CC[C@@H]4[C@H](CC[C@]5(C)[C@@H](c6ccc(=O)oc6)CC[C@]45O)[C@@]3(C)CC2)[C@H](O)[C@H](O)[C@H]1O
active: Potency [1] 0.0133 µM

CCCC(C)C1(CC)C(=O)N=C(S)NC1=O (stereo not drawn)
inactive: max response [1] -2.8%

CC(Cc1ccccc1)NCCCCl (stereo not drawn)
inactive: outcome [1]

O=C(N[C@@H]1N=C(c2ccccc2F)c2cccc3c2N(CC3)C1=O)c1cc2ccccc2[nH]1
inactive: max response [1] -34.1%

CCOC(=O)NC(C)(C)Cc1ccc(Cl)cc1
inactive: max response [1] -4.28%

COC(=O)C1=CCCN(C)C1
inactive: Potency [3] | Potency [4] | Potency [5] | Potency [6] | Potency [7] | Potency [8] | Potency [9] | Potency [10] | Potency [11] | Potency [12] | Potency [13] | Potency [14] | Potency [15] | Potency [16] | Potency [17] | Potency [18] | Potency [19] | Potency [20]

O=C(CBr)Nc1ccc(Cl)cc1C(=O)c1ccccc1F
inactive: outcome [1] | max response [2] -0.335%

CN(C)C(=S)SSC(=S)N(C)C
active: Potency [3] 6.31 µM | Potency [4] 6.31 µM | Potency [5] 2.13 µM | Potency [6] 1.26 µM | Potency [7] 0.891 µM | Potency [8] 8.91 µM | Potency [9] 1.78 µM | Potency [10] 2.51 µM | Potency [11] 2 µM | Potency [12] 2 µM | Potency [13] 3.16 µM | Potency [14] 3.79 µM | Potency [15] 11.2 µM | Potency [16] 6.31 µM | Potency [17] 1.58 µM | Potency [18] 3.98 µM | Potency [19] 2.51 µM | Potency [20] 0.849 µM | Potency [1] 0.75 µM | Potency [2] 0.944 µM

c1ccc2nc(N3CCNCC3)ccc2c1
inactive: Potency [3] | Potency [4] | Potency [5] | Potency [6] | Potency [7] | Potency [8] | Potency [9] | Potency [10] | Potency [11] | Potency [12] | Potency [13] | Potency [14] | Potency [15] | Potency [16] | Potency [17] | Potency [18] | Potency [19] | Potency [20] | max response [1] -2.05%

CN(C)CCc1c[nH]c2cccc(O)c12
inactive: outcome [1] | max response [2] -13.6%

CCS(=O)(=O)C(C)(C)S(=O)(=O)CC
inactive: Potency [3] | Potency [4] | Potency [5] | Potency [6] | Potency [7] | Potency [8] | Potency [9] | Potency [10] | Potency [11] | Potency [12] | Potency [13] | Potency [14] | Potency [15] | Potency [16] | Potency [17] | Potency [18] | Potency [19] | Potency [20] | max response [1] -10.9% | max response [2] 1.49%

CC(C)C(Br)C(=O)NC(N)=O (stereo not drawn)
inactive: Potency [3] | Potency [4] | Potency [5] | Potency [6] | Potency [7] | Potency [8] | Potency [9] | Potency [10] | Potency [11] | Potency [12] | Potency [13] | Potency [14] | Potency [15] | Potency [16] | Potency [17] | Potency [18] | Potency [19] | Potency [20] | outcome [1] | max response [2] 2.09%

CC1N=C(N)OC1c1ccccc1 (stereo not drawn)
inactive: max response [1] -30.4% | max response [2] -15.4%

O=c1n(Cl)c(=O)n(Cl)c(=O)n1Cl
inactive: Potency [3] | Potency [4] | Potency [5] | Potency [6] | Potency [7] | Potency [8] | Potency [9] | Potency [10] | Potency [11] | Potency [12] | Potency [13] | Potency [14] | Potency [15] | Potency [16] | Potency [17] | Potency [18] | Potency [19] | Potency [20] | outcome [1]

c1cc2c(c(N3CCNCC3)c1)OCCO2
inactive: Potency [3] | Potency [4] | Potency [5] | Potency [6] | Potency [7] | Potency [8] | Potency [9] | Potency [10] | Potency [11] | Potency [12] | Potency [13] | Potency [14] | Potency [15] | Potency [16] | Potency [17] | Potency [18] | Potency [19] | Potency [20] | max response [1] -0.883% | max response [2] -10.2%

Reference: PubChem BioAssay (NCATS)
